Here are results for 24 compounds from ChEMBL document CHEMBL4513146, “CO-ADD screening of Karazin Kharkiv National University (Ukraine) compounds”.

Potency and affinity values are given separately.

For this experiment, the system named is Candida albicans. The note with it: Concentration 32 ug.mL-1; ASSAY_TEST Inhibition of Fungal Growth; detection method Absorption (OD530).
Usually Inhibition stands for the drop in the measured response relative to a control, in per cent. With `COc1cc(NC(=O)C(C)Sc2nnc3c(=O)n(-c4cccc(OC)c4)ccn23)cc(OC)c1` (centres undefined), the Inhibition is given as -0.84%.

Consider `COc1cccc(NC(=O)Cn2nc3c(Oc4cccc(OC)c4)nccn3c2=O)c1`, for which the Inhibition is listed as 3.44%.

For the compound `O=C(Cn1nc2c(N3CCSCC3)nc3ccccc3n2c1=O)NCc1ccccc1`, the Inhibition stood at 0.65%.

Consider `Cc1ccccc1-c1noc(Cn2nc3ccc(-c4ccccc4)nn3c2=O)n1`, for which the Inhibition is 31.81%.

Consider `CCCCOc1ccc(-c2cc3c4nnc(SCC(=O)Nc5cc(F)ccc5C)n4ccn3n2)cc1`, for which the Inhibition is listed as 9.93%.

On to `Cc1cccc(NC(=O)Cn2nc3ccc(-c4ccccc4)nn3c2=O)c1`, for which the Inhibition stood at 4.41%.

With `COc1ccc(-c2cc3c4nn(CC(=O)Nc5ccc(OC)cc5OC)c(=O)n4ccn3n2)cc1`, the Inhibition stood at 0.69%.

Regarding `O=C(CSc1nnc2ccc(C(=O)NCc3ccccc3)cn12)Nc1ccccc1Br`, the Inhibition is 5.15%.

`COc1cccc(-n2ccn3c(SCC(=O)N4CCN(c5ccc(F)cc5)CC4)nnc3c2=O)c1`: the Inhibition is reported as 0.06%.

`Cc1cc2nn(CC(=O)NCc3ccccc3)c(=O)n2c(Nc2ccc(C)c(F)c2)n1`: the Inhibition turned out to be 6.49%.

`CSc1cccc(NC(=O)Cn2nc3c(N4CCCC4)nccn3c2=O)c1`: the Inhibition was 3.86%.

Regarding `CCOC(=O)c1ccc(NC(=O)Cn2nc3c(Oc4ccccc4)nccn3c2=O)cc1`, the Inhibition is recorded as -0.16%.

Take `COc1cccc(CN(c2cc(F)cc(F)c2)S(=O)(=O)c2ccc3nnc(C)n3c2)c1`: the Inhibition is 1.34%.

As for `COc1ccc(-c2cc3c4nnc(SCC(=O)Nc5ccc(C#N)cc5)n4ccn3n2)cc1`, the Inhibition was found to be 1.48%.

Turning to `COc1ccc(-c2cc3c4nn(CC(=O)Nc5cccc(C)c5)c(=O)n4ccn3n2)cc1`, the Inhibition came to 3.36%.

In the case of `CC(C)c1ccc(Cn2c(=O)c3sccc3n3c(SCc4cccc(C(F)(F)F)c4)nnc23)cc1`, the Inhibition was -0.58%.

On to `COC(=O)c1ccccc1NC(=O)CSc1nc2ccccc2n2c(C(C)C)nnc12`, for which the Inhibition was -0.8%.

`Cc1ccc(NC(=O)Cn2nc3ccc(SCc4ccc(Cl)cc4)nn3c2=O)c(C)c1`: the Inhibition is 4.69%.

Turning to `CCOc1ccc(-n2ccn3c(SCC(=O)Nc4cc(OC)cc(OC)c4)nnc3c2=O)cc1`, the Inhibition came to 2.98%.

Take `COc1ccc(CN(c2cc(C)cc(C)c2)S(=O)(=O)c2cccn3cnnc23)cc1F`: the Inhibition amounted to 0.54%.

For the compound `Cn1c(=O)c2sccc2n2c(=O)n(Cc3ccc(Cl)cc3)nc12`, the Inhibition is reported as -0.47%.

In the case of `COc1ccccc1-n1ccn2c(SCc3cccc(F)c3)nnc2c1=O`, the Inhibition worked out at 2.05%.

Regarding `Cc1cc2nn(CC(=O)Nc3ccccc3F)c(=O)n2c(Nc2ccc(F)c(C)c2)n1`, the Inhibition amounted to 7.27%.

As for `COc1cccc(CSc2nnc3c(=O)n(-c4ccccc4OC)ccn23)c1`, the Inhibition is on record as 1.36%.
